Compound activity from PubChem BioAssay.
NTR1 ag: agonists of human NTR1, primary screen, imaging, U2OS cells, beta-arrestin-GFP, high content; NTR1-U2OS beta-arrestin-GFP spot imaging, agonist mode; actives 0.17% (n = 330,000); activation, % at 20 µM; AID 493036, 2011; Neurotensin receptor type 1 (Homo sapiens), P30989;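 active = activation at or above 40% of the spot to cytoplasm intensity ratio, with at least 20 cells analyzed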;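 note: 0% = DMSO without peptide and 100% = 100 nM NTR1 peptide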
Jurkat NFkB inh: inhibitors of induced NF-kB luciferase reporter, primary screen, TCR NF-kB activation inhibitor project, cell-based, luminescence, uHTS | inhibition, % at 4 µM | actives 0.53% (n = 330,000) | Jurkat, PMA/ionomycin-induced NF-kB luciferase reporter | AID 435003, 2010; in the data active = inhibition above about 50%
Mdm2 MdmX PPI: inhibitors of human Mdm2-MdmX association, primary screen, cell-based, luminescence, split luciferase, SaOS-2, uHTS; Protein Mdm4 (Homo sapiens) + E3 ubiquitin-protein ligase Mdm2 (Homo sapiens), …; SaOS-2 split-luciferase Mdm2/MdmX complementation; inhibition, % at 8 µM; actives 3% (n = 330,000); AID 485346, 2010;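 active = inhibition of at least 50% at 8 µM in the primary screen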
Target sequence (O15151 whole entry, looked up): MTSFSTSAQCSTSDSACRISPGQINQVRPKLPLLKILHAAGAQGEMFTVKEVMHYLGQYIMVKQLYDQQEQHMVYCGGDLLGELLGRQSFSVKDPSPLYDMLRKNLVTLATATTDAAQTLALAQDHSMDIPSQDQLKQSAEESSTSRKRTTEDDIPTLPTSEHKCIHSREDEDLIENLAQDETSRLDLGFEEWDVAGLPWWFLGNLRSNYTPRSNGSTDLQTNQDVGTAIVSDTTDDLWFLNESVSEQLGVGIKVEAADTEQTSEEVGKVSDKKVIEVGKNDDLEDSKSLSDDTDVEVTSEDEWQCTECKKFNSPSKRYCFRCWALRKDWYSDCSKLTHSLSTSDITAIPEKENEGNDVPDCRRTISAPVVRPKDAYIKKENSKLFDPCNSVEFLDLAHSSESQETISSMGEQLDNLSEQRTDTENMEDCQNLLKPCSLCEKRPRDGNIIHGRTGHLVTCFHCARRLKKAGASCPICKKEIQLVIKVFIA
Target sequence (Q00987 whole entry, looked up): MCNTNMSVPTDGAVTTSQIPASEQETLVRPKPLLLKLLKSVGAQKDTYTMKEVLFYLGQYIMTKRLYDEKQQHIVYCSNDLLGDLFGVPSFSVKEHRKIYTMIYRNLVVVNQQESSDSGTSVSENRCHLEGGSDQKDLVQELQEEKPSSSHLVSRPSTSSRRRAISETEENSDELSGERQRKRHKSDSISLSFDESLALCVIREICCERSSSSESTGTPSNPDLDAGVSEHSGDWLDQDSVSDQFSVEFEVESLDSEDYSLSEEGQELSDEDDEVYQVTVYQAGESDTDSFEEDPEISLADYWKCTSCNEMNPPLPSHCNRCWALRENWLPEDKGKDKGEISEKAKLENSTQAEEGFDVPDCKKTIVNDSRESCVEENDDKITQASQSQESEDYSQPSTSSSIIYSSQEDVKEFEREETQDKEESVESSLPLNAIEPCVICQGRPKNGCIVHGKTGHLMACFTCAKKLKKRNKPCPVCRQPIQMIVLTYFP
Beta cell apopt: inhibitors of cytokine-induced beta cell apoptosis, primary screen, luminescence | protection from apoptosis, % (no concentration beside the values) | INS-1E cytokine-induced death, ATP luminescence, 48 h; percent of positive-control rescue, neutral wells zero | actives 0.8% (n = 300,000) | AID 435005, 2010;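 active = Every replicate reaches about 75%, or at least half do and their mean reaches it too, limit read from the data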;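 note: 0% = cytokine-treated negative control wells and 100% = positive control rescue; higher means more ATP so stronger rescue from cytokine killing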
697 NFkB inh: inhibitors of PMA/ionomycin-induced NF-kB reporter, 697 cells, primary screen, B-cell NF-kB inhibitor project, cell-based, luminescence, uHTS | actives 0.33% (n = 330,000) | inhibition, % at 4 µM | AID 435022, 2010 | 697 B-cell NF-kB luciferase reporter, 16 h; in the data active = inhibition above about 35%
A1 inh: caspase 3/7 activation in MEF A1-2A-BIM cells, primary screen, A1 inhibitor project, cell-based, luminescence, HTS; Caspase-Glo 3/7 luminescence, 3 h; percent of clofoctol response, vehicle zero; caspase activation, % (no concentration beside the values); actives 0.066% (n = 330,000); AID 2462, 2010;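 active = over half of replicate activation scores above 10%, or exactly half above 10 with the replicate mean above 10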
Mdm2-MdmX conf: Mdm2-MdmX complex disruptors, retested hits, confirmation, luminescence, single concentration. Mdm2-MdmX binding, luminescent assay. AID 489028, 2010. actives 55% (n = 10,000). shares compounds with Mdm2 MdmX PPI. inhibition, % at 8 µM; in the data active = inhibition above about 40%
Full FLuc ctr: full-length luciferase signal inhibition, confirmation, counter-screen for Mdm2/MdmX interaction inhibitor project, cell-based, single concentration, SaOS-2. shares compounds with Mdm2 MdmX PPI. SaOS-2 full-length luciferase counterscreen, luminescence. inhibition, % at 8 µM. actives 77% (n = 6,200). AID 504607, 2011;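 active = mean inhibition at 8 µM reaching about 37%, which flags the compound as non-specific, limit read from the data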;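 note: p53-null SaOS-2 cells with luciferase driven by a doxycycline-inducible promoter; compound on cells about two nights before reading with doxycycline added after day one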
* = called active by the depositor; ? = inconclusive; . = not tested or not shown; + = active, no number. An excerpt weighted towards active compounds, which were near 3.8% of everything screened.

SMILES	NTR1 ag	Jurkat NFkB inh	Mdm2 MdmX PPI	Beta cell apopt	697 NFkB inh	A1 inh	Mdm2-MdmX conf	Full FLuc ctr
C=C(C)Cn1c(SCC(=O)N/N=C/c2c(O)ccc3ccccc23)nc2ccccc2c1=O	4	1	83*	47	9	0	56*	31
CN(C)C(=O)CCc1ccc2c3c([nH]c2c1)[C@]1(CCC2CCCC2)[C@@H](C(=O)N2CCOCC2)C[C@H](CC(=O)NCc2cccc(C(F)(F)F)c2)C(=O)N1CC3	2	.	61*	.	25	.	53*	59*
C=CCCC(=O)Nc1nc(C)c(-c2csc(Nc3cc(OC)ccc3OC)n2)s1	5	46	66*	4	-4	0	60*	46*
CCn1c(O)c(/C=C2\C=Nc3ccccc32)sc1=O	-1	-113	-220	-5	-148	-2	.	.
O=C(c1cc(-c2ccccc2O)on1)N1CCCCCC1	-1	-61	-37	6	-34	-1	.	.
COc1cc(C(=S)N2CCCC2)ccc1OCc1ccccc1	0	-24	-6	-2	-68	-1	.	.
CCOC(=O)C(C)/C(C)=N/NC(=O)c1cc2ccccc2cc1O (centres undefined)	1	10	82*	?	4	-2	81*	56*
O=C(Cc1ccc(O)cc1)N/N=C/c1cccnc1	0	-7	9	6	12	?	.	.
CCCCCC(=O)Nc1nnc(CCc2ccccc2)s1	2	0	10	-1	-1	1	.	.
C=CCn1c(SCc2c(C)noc2C)nc2sc3c(c2c1=O)CCCCC3	4	7	39	.	-64	1	.	.
O=C(NCC1CC1)c1cccc2c1C(=O)c1ccc(-c3ccc(OC(F)(F)F)cc3)cc1S2(=O)=O	4	0	66*	5	2	1	8	.
COc1ccc(/C=C/C(O)=C2/C(=O)N(C)C3(C)CC2c2ccccc2O3)cc1 (centres undefined)	2	-4	73*	-4	4	0	31	.
CC1Cc2ccccc2N1C(=O)CSc1nc2c(c(=O)n(C)c(=O)n2C)n1Cc1ccccc1 (centres undefined)	4	8	50*	20	-3	?	34	.
CCOc1ccc(CN2CCN(CC(O)Cn3c4ccccc4c4ccccc43)CC2)cc1 (centres undefined)	39	0	89*	8	2	0	72*	36
CCCCNc1c(-c2ccc(OC)c(SC(C)CC)c2)nc2cc(C)ccn12 (centres undefined)	6	0	19	.	-32	.	.	.
Cc1cc(/C=N/Nc2ncnc(N)c2[N+](=O)[O-])c(C)n1-c1ccccc1	5	39	65*	16	-50	-13	70*	54*
COc1ccc2cc3c(N)nn(C(=O)c4cccc(F)c4)c3nc2c1	2	24	71*	-20	4	0	81*	43*
O=C(CNc1ccc(F)cc1)N/N=C/c1c(O)ccc2ccccc12	14	17	72*	81*	-16	1	77*	28
C[C@H](CO)N1C[C@H](C)[C@@H](CN(C)CC2CCCCC2)Oc2c(NC(=O)Cc3ccccc3)cccc2C1=O	9	0	44	.	-3	.	.	.
FC(F)(F)c1cccc(NC(=S)NCc2ccc(Cl)cc2)c1	3	2	83*	18	-8	0	22	.
COc1ccc(C2=Nn3c(nnc3-c3ccccc3)SC2)cc1OC	6	18	33	-6	-5	0	.	.
COc1ccc2nc3cc(Cl)ccc3c(Nc3cc(C(C)C)c(O)cc3C)c2c1	26	-17	94*	114*	-27	-1	64*	64*
COCCCNC(=O)c1ccc(Cn2c(=O)c3ccccc3n(Cc3ccccc3C#N)c2=O)cc1	1	2	53*	0	-2	0	19	.
CCCn1c(C(C)Nc2nc(-c3ccc(OC)cc3)cs2)nc2ccccc21 (centres undefined)	8	-5	3	-12	9	-1	.	.
CCC(C)Sc1cc(-c2nc3ccccn3c2NC2CCCCC2)ccc1OC (centres undefined)	15	4	69*	31	2	0	30	.
SMILES	NTR1 ag	Jurkat NFkB inh	Mdm2 MdmX PPI	Beta cell apopt	697 NFkB inh	A1 inh	Mdm2-MdmX conf	Full FLuc ctr
CCN(CC)S(=O)(=O)c1ccc(C(=O)Nc2nnc(COC)o2)cc1	0	14	-3	0	1	0	.	.
CC(Oc1ccc(F)cc1)C(=O)Nc1ccc2ccccc2c1 (centres undefined)	-2	-35	53*	6	-91	0	35	.
N#Cc1c2ccc(O)cc2n2ccccc12	4	-10	76*	5	-16	-2	73*	35
CCOc1ccccc1NC(=O)COC(=O)c1cnc(C)cn1	-2	-4	-2	.	6	.	.	.
CCN(CC)c1ccc(S(=O)(=O)N2CCOCC2)cc1NC(=O)c1cc(=O)c2ccccc2o1	5	4	51*	24	6	0	23	.
CCC(=O)Nc1ccc2c(c1)nc1n2CCN(CCOC)C1	1	-2	-15	0	-23	0	.	.
O=C(Nc1ccc([N+](=O)[O-])cc1)/C(=C/c1cccc([N+](=O)[O-])c1)NC(=O)C1CCCCC1	1	6	27	13	0	0	.	.
CCC(C)(C)NC(=O)C(c1ccc(OC)cc1)N(C(=O)CCC(=O)Nc1cc(C)on1)c1cc(OC)ccc1OC (centres undefined)	-1	-13	-25	-3	-2	0	.	.
CC1CCN(C(=O)Cn2cnc3c2c(=O)n(C)c(=O)n3C)c2ccccc2S1 (centres undefined)	2	-1	-23	-2	-4	0	.	.
O=C(C[n+]1ccccc1)N/N=C/c1ccc(Cl)c(Cl)c1	0	23	15	-4	12	0	.	.
O=C(NC(=S)Nc1nc(-c2cccc([N+](=O)[O-])c2)cs1)c1cc(Cl)ccc1Cl	15	-8	52*	1	-3	0	-5	.
